# Test results: PubChem BioAssay AID651674 (The Scripps Research Institute Molecular Screening Center, 2012)
# The campaign covered roughly 2,200 compounds. About 1,700 (77%) were called active.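 The calls were made as follows: active = mean inhibition across replicate wells exceeding the computed hit threshold (cut at about 13% in these data); inactive = the rest.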 So high a share suggests a set chosen from earlier hits. Only a sample is shown.
# Molecular target: Hepatocyte nuclear factor 4-alpha (Homo sapiens) (UniProt P41235)
# Sequence (P41235 whole entry, looked up, the tested form may be a part): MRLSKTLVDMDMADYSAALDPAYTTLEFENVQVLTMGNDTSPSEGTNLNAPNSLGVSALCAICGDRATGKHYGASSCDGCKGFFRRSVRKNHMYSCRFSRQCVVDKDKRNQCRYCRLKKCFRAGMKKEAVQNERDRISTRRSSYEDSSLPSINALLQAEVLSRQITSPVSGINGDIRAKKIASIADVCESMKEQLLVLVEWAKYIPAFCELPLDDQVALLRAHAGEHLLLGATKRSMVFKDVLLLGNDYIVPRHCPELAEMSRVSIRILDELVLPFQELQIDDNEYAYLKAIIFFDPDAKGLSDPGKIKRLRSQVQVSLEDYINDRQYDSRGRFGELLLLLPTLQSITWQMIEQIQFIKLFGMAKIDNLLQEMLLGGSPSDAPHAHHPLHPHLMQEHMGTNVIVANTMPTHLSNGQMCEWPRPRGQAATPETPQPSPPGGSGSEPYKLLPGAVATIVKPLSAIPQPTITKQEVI
# Experiment: HNF4 dimerization inhibitors, counter-screen for ABHD5-PLIN5 interaction inhibitor project, biochemical, split-luciferase complementation, luminescence (AID 651674);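 also: light from luciferase halves that rejoin when HNF4 fusion proteins dimerize; 0% = DMSO only wells and the 100% control is not given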
# Conditions: at 4 µM, active compounds read high
row,Compound,inhibition
1,CCCOc1ccc(C(=O)C(CCC(CNCC)C(=O)c2ccc(OCCC)cc2)CNCC)cc1 (stereo not drawn),24.2% (active)
2,Cc1ccc(Cc2c(-c3ccco3)nc3ccc(Cl)cn23)cc1,47.3% (active)
3,Cc1cc(C)nc(S/C=C/C(=O)c2ccccc2)n1,106% (active)
4,Cc1c(CCOC(=O)CC23CC4CC(CC(C)(C4)C2)C3)sc[n+]1Cc1ccc([N+](=O)[O-])cc1,5.79% (inactive)
5,N#Cc1ccc(C(C(=O)NCc2ccccc2)n2c(=O)c(-c3ccco3)nc3ccccc32)cc1 (stereo not drawn),46.7% (active)
6,O=C(CCN1CCc2ccccc2C(O)(c2ccccc2)C1)c1ccc2c(c1)OCCO2 (stereo not drawn),100% (active)
7,CC(=O)N(c1ccc2oc(=O)sc2c1)S(=O)(=O)c1ccc(C)cc1,17.5% (active)
8,Cc1cccc(C=CC(=O)c2ccc(Cl)cc2)c1,67.2% (active)
9,Cc1nnnn1/C(=C\c1ccccc1)C(=O)OCC(=O)N1CC2(C)CC1CC(C)(C)C2 (stereo not drawn),46.1% (active)
10,COc1ccc(C(C[N+](=O)[O-])n2nc(C)cc2C)cc1 (stereo not drawn),87.3% (active)
11,O=C(/C=C(O)/C=C/c1ccc(O)cc1)/C=C/c1ccc(O)cc1,74.4% (active)
12,Cc1cc2c(c(=O)n1Cc1ccco1)C(c1ccccc1)C(C#N)=C(N)O2 (stereo not drawn),24.5% (active)
13,CC(=O)c1ccc(NC(=O)CCc2nnc3ccc(NCc4ccco4)nn23)cc1,2.03% (inactive)
14,Cc1cccc(C)c1NC(=O)C(c1ccc(C(F)(F)F)cc1)n1c(=O)c(-c2ccco2)nc2ccccc21 (stereo not drawn),15.7% (active)
15,O=C1/C(=C\c2ccc(O)cc2)CCC1CNc1ccc(Cl)cc1 (stereo not drawn),50% (active)
16,C[C@@H](CN1CCC[C@H]1CN1C(N)=NC[C@@H]1Cc1ccccc1)N1C[C@@H](Cc2ccccc2)N(CCCC2CCCC2)C1=N,6.92% (inactive)
17,COc1ccc(N/C=C(\C2OC(=O)c3ccccc32)[N+](=O)[O-])cc1 (stereo not drawn),22.1% (active)
18,O=C(c1cccnc1)N(c1cc2sc(=O)oc2c2ccccc12)S(=O)(=O)c1ccccc1,104% (active)
19,COC(=O)c1cnn2c(C(F)(F)F)cc(-c3ccco3)nc12,9.71% (inactive)
20,Cc1csc(NC(=O)NC2(C(F)(F)F)Oc3ccccc3O2)n1,99.4% (active)

row,Compound,inhibition
1,Nc1cccc(OCCCCCOc2cccc(N)c2)c1,-6.94% (inactive)
2,O=C(O)c1ccc2c(c1)C(=O)N(c1ccc(/C=C/C(=O)c3ccccc3)cc1)C2=O,89.2% (active)
3,CCCCOC(=O)CNc1nnc(SCC(=O)OCC)[nH]c1=O,103% (active)
4,CCN1CCC(O)(/C=C/c2ccc(C)cc2)C(C(=O)/C=C/c2ccc(C)cc2)C1 (stereo not drawn),85.5% (active)
5,COc1ccc(CNC(=O)/C(C#N)=C/c2cccc(OC)c2OC)cc1,45.7% (active)
6,CCc1ccc(NC(=O)CSc2nnc(-c3cnccn3)n2Cc2ccco2)cc1,25.6% (active)
7,CC(=O)Nc1ccc(C=CC(=O)c2ccc([N+](=O)[O-])cc2)cc1,82.5% (active)
8,CCOC(=O)C(=Cc1ccccc1OC)C(=O)OCC,51.8% (active)
9,CN1CCC[C@@H]1CCO[C@](C)(c1ccccc1)c1ccc(Cl)cc1,9.44% (inactive)
10,COc1cccc2sc(N(CCCN(C)C)C(=O)C(c3ccccc3)c3ccccc3)nc12,6.22% (inactive)
11,O=C(/C=C/c1ccc(Cl)c([N+](=O)[O-])c1)c1ccc(O)cc1,72.8% (active)
12,O=[N+]([O-])/C=C/c1ccc2c(ccn2Cc2ccccc2)c1,108% (active)
13,Cc1nc(-c2ccccc2)sc1C(=O)/C=C/c1ccccc1,59.8% (active)
14,COC(=O)c1nc(NC(=O)c2ccc(C(C)(C)C)cc2)n[nH]1,4.25% (inactive)
15,Cc1nc2sc(C(c3ccco3)N3CCOCC3)c(O)n2n1 (stereo not drawn),-1.74% (inactive)
16,Cc1ccc(SC(CC(=O)c2ccc(C(C)(C)C)cc2)C(=O)O)cc1 (stereo not drawn),89.8% (active)
17,Cc1ccc(-n2nc(-c3ccco3)cc2C(=O)NCc2cccnc2)cc1,79.1% (active)
18,CC1=CC(C)(C)Nc2ccc(OC(=O)CN3C(=O)C4CCCCC4C3=O)cc21 (stereo not drawn),52.3% (active)
19,COc1ccc2sc(-c3ccccc3OC)c(-c3ccc(OCCN4CCCC4)cc3)c2c1,7.03% (inactive)
20,COc1ccc(-c2cc(C(F)(F)F)nc(S(C)(=O)=O)n2)cc1OC,80.6% (active)

row,Compound,inhibition
1,O=C(N/N=C/C=C/c1ccco1)c1cccs1,39% (active)
2,Cc1cccc(C)c1NC(=O)C(c1cccc2ccccc12)n1c(=O)c(-c2ccco2)nc2ccccc21 (stereo not drawn),5.63% (inactive)
3,O=C(Nc1ccccc1)c1nnsc1S(=O)(=O)c1ccc(Cl)cc1,100% (active)
4,Cc1ccc(NC(=O)Cn2sc3ccccc3c2=O)cc1,118% (active)
5,O=C(/C(=C/c1cccc(Cl)c1)c1nc2ccccc2[nH]1)c1ccccc1,92% (active)
6,CC1(C)CCSC(/C=C/c2ccccc2)=N1,91.4% (active)
7,COc1ccc(CCNC(=O)c2nnc(CS(=O)(=O)c3ccccc3)o2)cc1OC,2.92% (inactive)
8,CCN(CCCNC(=O)c1ccc2c(c1)NC(=O)CN2C)c1cccc(C)c1,76.9% (active)
9,CC1=CC(C)(C)Nc2ccc(OC(=O)C(Cc3ccccc3)N3C(=O)C4CCCCC4C3=O)cc21 (stereo not drawn),15.7% (active)
10,CN(C)CCCNC(=O)/C=C/c1ccc(OCc2c(F)cccc2Cl)cc1,6.86% (inactive)
11,O=C(CCl)Nc1ccc(Sc2ccc(NC(=O)CCl)cc2)cc1,28% (active)
12,O=C(NNc1c2ccccc2nc2ccccc12)c1cc2ccccc2cc1O,23.8% (active)
13,OC(CNCC1CCCO1)Cn1c2ccc(Br)cc2c2cc(Br)ccc21 (stereo not drawn),-1.25% (inactive)
14,Cc1cccc(CS(=O)(=O)c2ncc(Cl)c(C(=O)Nc3ccc(F)cc3)n2)c1,86.8% (active)
15,O=C(/C=C/c1ccc(Cl)cc1Cl)c1cccnc1,105% (active)
16,COCCN(CCOC)c1nc(N)c2c(N)nc3c(c2c1C#N)CC(=O)N3Cc1ccc(Cl)cc1,9.32% (inactive)
17,COC(C/C=C/C(=O)[C@@H](C)OCc1ccccc1)OC,44.4% (active)
18,O=[N+]([O-])c1c(NCCO)cc(Sc2nc3ccccc3s2)c2nonc12,115% (active)
